Only a selection was taken, and hits are over-represented in it overall.
PDI inh: PDI (human) enzyme inhibition | 350,000 compounds, 0.052% hits | PDI insulin aggregation turbidity, A650, 90 min | P07237 | inhibition, % at 10 µM;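 active = mean inhibition across replicates of 30% or more, whatever share of single replicates reach that level; inconclusive = mean inhibition below 30% while every single replicate reaches 30%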
ARNT TACC3 PPI: disrupts binding between human ARNT and TACC3. AlphaScreen His-ARNT PAS-B/GST-TACC3 binding, luminescence; TACC3 fragment carries E629A point mutation. inhibition, % at 9.99 µM. 390,000 compounds, 0.66% hits. Q9Y6A5;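 active = mean inhibition of replicates at least 50% and at least half of replicates each reaching 50%; inconclusive = half or more replicates reach 50% but mean below 50%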
PglD DTNB: inhibitors of Campylobacter jejuni PglD acetyltransferase | purified PglD enzyme, DTNB colorimetric CoA detection | inhibition, % at 12.5 µM | 360,000 compounds, 0.098% hits; in the data active = inhibition above about 16%, passing the limit was not always enough; inconclusive = no clear call, values can overlap the other calls
NRP1-CendR mod: alters CendR peptide binding to human NRP-1. inhibition, % at 25 µM. 360,000 compounds, 0.85% hits. FAM-RPARPAR peptide binding to NRP-1, fluorescence polarization. O14786;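 active = inhibition or corrected inhibition above about 18%, plus a signal ratio from 0.5 to 1.5, limit read from the data, passing the limit was not always enough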
ALR inh: human ALR oxidase inhibition via reduced H2O2 | purified ALR, DTT oxidation, H2O2 HRP-luminol luminescence | inhibition, % (no concentration beside the values) | 290,000 compounds, 3.8% hits | AID 485317;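 active = mean replicate inhibition above about 79%, with every replicate also reaching it, limit read from the data; inconclusive = only one of the two criteria met; inactive = mean below limit and not every replicate reaching it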
Target sequence (P55789 whole entry, looked up): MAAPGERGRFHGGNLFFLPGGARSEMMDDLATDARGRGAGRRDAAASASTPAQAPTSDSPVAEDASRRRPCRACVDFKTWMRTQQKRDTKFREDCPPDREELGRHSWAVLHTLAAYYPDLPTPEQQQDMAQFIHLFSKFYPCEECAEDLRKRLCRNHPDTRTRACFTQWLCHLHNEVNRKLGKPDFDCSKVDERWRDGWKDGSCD
ERp5 block: inhibitors of human ERp5; Q15084; ERp5 insulin aggregation, absorbance 650 nm, 90 min; 350,000 compounds, 0.05% hits; AID 651711; inhibition, % at 9.99 µM;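 active = mean replicate inhibition above about 25%, with every replicate also reaching it, limit read from the data, passing the limit was not always enough; inconclusive = only one of those two criteria met; inactive = neither criterion met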
Target sequence (Q15084 whole entry, looked up): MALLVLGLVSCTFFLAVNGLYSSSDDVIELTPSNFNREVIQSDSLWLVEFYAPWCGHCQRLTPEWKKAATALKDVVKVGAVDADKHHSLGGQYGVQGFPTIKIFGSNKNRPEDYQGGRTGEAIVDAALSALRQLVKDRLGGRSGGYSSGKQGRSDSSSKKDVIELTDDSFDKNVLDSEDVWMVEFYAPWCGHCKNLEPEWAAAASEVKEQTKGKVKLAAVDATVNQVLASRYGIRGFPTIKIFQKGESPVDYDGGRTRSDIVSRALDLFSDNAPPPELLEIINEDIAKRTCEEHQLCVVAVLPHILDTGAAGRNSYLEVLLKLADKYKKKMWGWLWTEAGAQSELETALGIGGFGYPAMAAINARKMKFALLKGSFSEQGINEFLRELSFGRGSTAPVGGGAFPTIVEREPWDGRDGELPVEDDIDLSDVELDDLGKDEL
Numbers stand for hits; – = inactive; ? = inconclusive; · = no result shown.

SMILES	PDI inh	ARNT TACC3 PPI	PglD DTNB	NRP1-CendR mod	ALR inh	ERp5 block
S=C(NCC1CCCO1)Nc1ccccc1 (centres undefined)	–	–	–	21	–	–
C=CCc1c(C)nc(-c2ccccc2)nc1Nc1ccc(O)cc1	–	–	–	–	99.0	·
COCCn1c(SCc2ccccc2)nc2c1c(=O)[nH]c(=O)n2C	–	–	–	–	–	–
C[C@@H]1CCCCO[C@H](CN(C)CC2CC2)[C@H](C)CN([C@@H](C)CO)C(=O)c2cc(NS(=O)(=O)c3cn(C)cn3)ccc2O1	·	–	–	·	·	–
O=C(CS(=O)(=O)c1ccccc1)Nc1nnc(Cc2ccccc2)s1	–	–	–	–	87	–
Cc1ccc(C(=O)CCS(=O)(=O)c2ccc(Cl)cc2)cc1	–	–	–	20	–	–
COc1ccccc1-c1cnc2c(c1)C(=O)N([C@H](C)CO)C[C@H](C)[C@@H](CN(C)Cc1ccc(C(=O)O)cc1)O2	·	·	–	·	·	–
COCCNC(=O)C[C@H]1C[C@@H]2c3cc(NS(=O)(=O)c4ccc(F)cc4)ccc3O[C@@H]2[C@@H](CO)O1	·	–	–	·	·	·
CC(=O)Oc1ccccc1/C=C/c1nc2ccccc2c(=O)o1	–	–	–	–	–	–
CCn1cnc2cc(NCc3ccccc3Cl)ccc21	–	–	–	–	–	–
Cn1c(-c2ccccc2)cnc1N	–	58	–	–	–	·
COc1ccc(N2CCN(C(=O)c3ccccc3N(C)S(=O)(=O)c3ccccc3)CC2)cc1	–	–	–	–	90.0	–
COC(=O)c1ccn(CSc2cc(Cl)ccc2Cl)n1	–	·	–	–	–	–
Cc1ccc(/C=N/NC(=O)CSc2nc3ccccc3n2C)s1	–	–	–	–	89	·
Cc1cc2nc3ccc(N(C)C)cc3nc2cc1N	–	–	·	–	92.2	·
Cc1nnc(SCc2cnc(-c3ccccc3)o2)[nH]c1=O	–	–	–	–	99	·
COc1ccc(/C=C2\C(=N)N3N=C(CC(=O)N4CCCCC4)SC3=NC2=O)cc1	–	–	–	–	80	–
Cc1sc2nc(CSc3nc4ccccc4s3)[nH]c(=O)c2c1C	·	·	·	·	99	–
COC(=O)c1ccc(OC(=O)CCS(=O)(=O)c2ccc(C)cc2)cc1	–	–	–	–	96	–
CN(C)c1cccc(NC(=O)c2ccco2)c1	–	–	·	–	99	–
CCCn1c(Nc2nc3ccccc3n2C)nc2ccccc21	–	–	–	–	–	·
C[C@@H]1CN([C@H](C)CO)C(=O)Cc2cc(NC(=O)Nc3ccc(C(F)(F)F)cc3)ccc2O[C@H]1CN(C)S(C)(=O)=O	·	–	–	·	·	–
CN(C)c1ccc(NC(=O)Nc2ccc3snnc3c2)cc1	–	–	·	–	94.6	·
Cc1ccccc1NC(=S)Nc1ccc2[nH]c(=O)[nH]c2c1	–	–	–	–	88	–
S=C(Nc1ccc(Cl)cc1)c1nc2ccccc2[nH]1	–	–	–	–	·	·
SMILES	PDI inh	ARNT TACC3 PPI	PglD DTNB	NRP1-CendR mod	ALR inh	ERp5 block
COc1ccc(-c2cnc3c(c2)C(=O)N([C@@H](C)CO)C[C@@H](C)[C@@H](CN(C)C(=O)C2CCCCC2)O3)cc1	·	–	–	·	·	–
COc1ccc(CNC(=O)CSCc2cnn(-c3ccccc3)c2-n2cccc2)cc1	–	–	–	–	–	·
COc1ccc(S(=O)(=O)N(C)C[C@@H]2Oc3ccc(NS(=O)(=O)c4ccc(Cl)cc4)cc3C(=O)N([C@@H](C)CO)C[C@H]2C)cc1	·	–	–	·	·	–
CN(Cc1cccs1)C(=O)CCc1c[nH]c2ccccc12	–	–	–	–	·	–
C/C(=N/Nc1ccccc1C(=O)O)c1cccs1	–	–	–	–	94.5	–
CCCn1nc2cc(C(=O)NCc3ccc(OC(F)(F)F)cc3)ccc2c1OCC	–	–	–	18.8	–	–
O=C(CSc1cccc2cccnc12)OCC(=O)c1ccc(Br)cc1	–	–	–	–	–	·
CCOc1cc(/C=N/NC(=O)C2CCCC2)ccc1O	–	–	–	–	99	–
CN1CCc2c(sc3nc(SCC(=O)N4CCOCC4)n(-c4ccc(Cl)cc4)c(=O)c23)C1	–	–	–	–	98	–
CCNC(=O)[C@@H]1[C@@H](CO)[C@@H]2Cn3c(ccc(-c4cncnc4)c3=O)[C@@H]2N1Cc1ccc2c(c1)OCO2	·	–	–	·	·	–
CCOC(=O)[C@H]1[C@H]2COc3ccc(C)cc3[C@@H]2N2C(=O)c3ccc(Cl)cc3NC(=O)[C@@]12C	–	–	–	–	–	–
COCc1c(C(=O)N2CCN(Cc3ccc4c(c3)OCO4)CC2)oc2ccccc12	–	–	–	25.6	–	–
CCN1c2ccccc2-c2nc3ccccc3n2C1c1ccccn1 (centres undefined)	–	–	–	39	–	·
CCC(=O)N1CC2(C1)[C@H](c1ccccc1)[C@H](CO)N2CC1CCOCC1	·	·	·	·	·	–
CSc1ccc(Cl)c(C(=O)N(C)CC(=O)Nc2ccc(N3CCOCC3)cc2)c1	–	–	·	–	89	–
O=C(CSc1nnc(Cc2ccccc2)n1Cc1ccco1)NC12CC3CC(CC(C3)C1)C2	–	–	–	–	–	·
CN1CCc2nc(SCC(=O)Nc3cccc(F)c3)c(C#N)c(-c3cccs3)c2C1	–	–	–	–	·	·
C[C@@H]1CN([C@H](C)CO)C(=O)Cc2cc(NC(=O)Nc3ccc4c(c3)OCO4)ccc2O[C@H]1CN(C)Cc1ccncc1	·	–	–	·	·	–
Cc1ccc2c(c1)N(C)/C(=C/c1cccc[n+]1CCO)S2	–	–	–	–	–	–
C[C@H](NC(=O)[C@@H]1[C@@H](CO)[C@@H]2Cn3c(ccc(-c4ccccc4)c3=O)[C@H]1N2C)c1ccccc1	·	–	–	·	·	–
CC1=NNC(=O)C1CC(=O)N/N=C/C(C)=C/c1ccccc1 (centres undefined)	–	–	·	–	94	–
COC(=O)N(C)C[C@@H]1OCc2ccccc2-c2c(n(C)c3ccccc23)C(=O)N([C@@H](C)CO)C[C@H]1C	·	–	–	·	·	–
CCCNC(=O)C(Cc1ccccc1)NS(=O)(=O)c1ccc2c(c1)CCC(=O)N2 (centres undefined)	–	–	–	–	84	–
C/C(N)=C(/C#N)C(=O)CSc1cc(C)c2cc(C)cc(C)c2n1	–	–	–	–	96	–
Cc1cc2nc(-c3ccccn3)c(-c3ccccn3)nc2cc1C	–	–	–	–	·	–
Cc1nc(N2CCN(C)CC2)c2cc(-c3ccccc3)sc2n1	–	–	–	–	97	–
Cc1ccc2nc(Cl)c(/C=C/C(=O)c3ccco3)cc2c1	–	–	·	–	97	·
O=C(CCc1ccccc1)NCC(c1ccco1)N1CCc2ccccc21 (centres undefined)	–	–	–	–	98	–
O=C(CSC1=NCCS1)Nc1ccccc1F	–	–	–	–	99	·

Source: PubChem BioAssay (several laboratories)
